This passage reports inhibition results from ChEMBL document CHEMBL3433997, “St. Jude Leishmania screening dataset” (2016).

SMILES strings stand for the structures.

What all share (assay type): functional
Assay [1] concerns the target Solute carrier family 2, facilitated glucose transporter member 1 (Homo sapiens) (UniProt P11166). The assay is described as follows: ST_JUDE_LEISH: Cytotoxicity at 2uM final concentration against transgenic Leishmania Mexicana promastigotes LmGLUT1 that are glucose transport deficient and complemented with the human glucose transporter GLUT1. Activity is measured by DNA content using SYBR green in vitro.

The target of assay [2] is Hexose transporter 1 (Plasmodium falciparum) (UniProt O97467). Put plainly: ST_JUDE_LEISH: Cytotoxicity at 2uM final concentration against transgenic Leishmania Mexicana promastigotes LmPfHT that are glucose transport deficient and complemented with the Plasmodium falciparum hexose transporter. Activity is measured by DNA content using SYBR green in vitro.
The target of assay [3] is Glucose transporter (Leishmania mexicana) (UniProt O61059). The assay is described as follows: ST_JUDE_LEISH: Cytotoxicity at 2uM final concentration against transgenic Leishmania Mexicana promastigotes LmGT2 that are glucose transport deficient and complemented with the L. Mexicana glucose transporter 2. Activity is measured by DNA content using SYBR green in vitro.

Sequence of Solute carrier family 2, facilitated glucose transporter member 1 (Homo sapiens) (P11166 whole entry): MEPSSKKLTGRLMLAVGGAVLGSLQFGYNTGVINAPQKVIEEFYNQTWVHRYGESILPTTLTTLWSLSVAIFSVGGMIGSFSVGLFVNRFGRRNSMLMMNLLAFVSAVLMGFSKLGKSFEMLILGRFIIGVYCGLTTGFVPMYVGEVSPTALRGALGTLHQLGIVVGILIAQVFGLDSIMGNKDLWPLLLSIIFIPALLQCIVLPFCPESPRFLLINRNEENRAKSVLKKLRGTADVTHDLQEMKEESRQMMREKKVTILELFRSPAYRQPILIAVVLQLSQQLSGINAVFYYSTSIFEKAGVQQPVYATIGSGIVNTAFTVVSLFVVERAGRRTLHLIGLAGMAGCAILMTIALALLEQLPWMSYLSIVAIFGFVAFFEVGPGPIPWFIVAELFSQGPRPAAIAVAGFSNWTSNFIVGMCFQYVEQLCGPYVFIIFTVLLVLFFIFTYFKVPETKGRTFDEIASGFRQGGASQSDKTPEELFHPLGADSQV

In general, inhibition refers to the relative decrease from the control value, in per cent. Take `COc1nc(NCC(C)C)nc(Oc2ccc(=O)n(Cc3ccccc3)n2)n1`: the inhibition in assay [1] turned out to be 1.73%; in assay [2], 1.88%; in assay [3] it was 3.48%.

For the molecule `CC(C)(CNC(=O)[C@@H]1CCCCN1)c1nc(-c2ccc(Cl)c(O)c2)c(-c2ccncc2)[nH]1`, the figures for the inhibition in assay [1], in assay [2] and in assay [3] were 2.07%, 2.19% and 1.02%, respectively.

`Oc1ccc2nc(N3CCNCC3)nc(NCCCc3ccccc3)c2c1`: the inhibition in assay [1] is -0.71%; in assay [2], -0.65%; in assay [3] it was 0.5%.

`CC(C)N(C(=O)CSc1nc2cc(Cl)ccc2c(=O)n1Cc1ccccc1)C(C)C`: the inhibition is 0.98% in assay [1], 2.14% in assay [2] and 0.05% in assay [3].

With `Cc1cc(OCC2CCN(c3ccc(C(=O)NC4CC4)cn3)CC2)ccc1F`, the values for the inhibition in assay [1], in assay [2] and in assay [3] were 0.67%, 1.45% and -6.22%, respectively.

In the case of `CCN(CC)CCCC(C)Nc1c(-c2ccc(OC)cc2)cnc2ccccc12` (stereo not drawn), the inhibition in assay [1] is 2.85%; in assay [2] it was 3.79%; in assay [3] it was 0.36%.

Consider `FC(F)(F)c1ccc2c(NCCc3ccccc3)ccnc2c1`, for which the inhibition in assay [1] is 4.24%; in assay [2], 5.12%; in assay [3], 3.79%.

In the case of `CCCC(C)Nc1nc(C)cc(NCCC(=O)Nc2ccc(OC)cc2)n1` (stereo not drawn), the inhibition was 1.95% in assay [1], 0.08% in assay [2] and -0.58% in assay [3].

`Cc1cccc2nc(-c3ccc(-c4ccc(CNCc5cccc(N)c5)cc4)s3)[nH]c12`: the figures for the inhibition in assay [1], in assay [2] and in assay [3] were 4.29%, 1.98% and 2.76%, respectively.

On to `Nc1ccc(-c2nc3cc(C4=N[C@H]5CCCC[C@H]5N4)ccc3o2)cc1[N+](=O)[O-]`, for which the inhibition in assay [1] was 3.44%; in assay [2], 1.57%; in assay [3], -0.09%.

Regarding `CN(C)CCNC(=O)c1ccc(-c2ccc3c(Nc4ccccc4)c(C(N)=O)cnc3c2)cc1`, the inhibition is 1.31% in assay [1], 1.74% in assay [2] and 2.36% in assay [3].

In the case of `CCNCc1ccc(-c2cc3ncnc(Nc4ccc(OCc5cccc(F)c5)c(Cl)c4)c3s2)[nH]1`, the figures for the inhibition in assay [1], in assay [2] and in assay [3] were -0.88%, -3.14% and 3.41%, respectively.

Turning to `Cc1cc(N2CCOCC2)nc2ccc(NC(=O)c3cccc([N+](=O)[O-])c3)cc12`, the figures for the inhibition in assay [1], in assay [2] and in assay [3] were 5.27%, 4.5% and 3.77%, respectively.

As for `COc1ccc(NC(=O)CCNc2cc(C)nc(NCc3cccc(C)c3)n2)cc1`, the inhibition is -0.09% in assay [1], 0.43% in assay [2] and -1.14% in assay [3].

Regarding `CCc1cc(-c2onc(C)c2-c2cc3ccccc3o2)c(O)cc1OC`, the inhibition in assay [1] is 1.25%; in assay [2], -1.2%; in assay [3], -0.24%.

Regarding `CN(CCC1CCN(C(=O)/C=C/c2ccc(Cl)c(Cl)c2)CC1)C1CCC(c2c[nH]c3ccccc23)CC1` (stereo not drawn), the values for the inhibition in assay [1], in assay [2] and in assay [3] were 7%, 8.06% and 3.97%, respectively.

For `COc1ccc(CNCC2CCC(CNCCc3ccccc3)CC2)cc1Cl` (stereo not drawn), the inhibition stood at 1.1% in assay [1], 2.42% in assay [2] and 2.3% in assay [3].

For the molecule `CNC(=O)c1cnc(Nc2ccc(N3CCOCC3)cc2)nc1Nc1cccc(O)c1`, the inhibition was 3.92% in assay [1], 5.41% in assay [2] and -1.69% in assay [3].

For the molecule `CCN(CC)CCCN(CCCN(CC)CC)c1cc(C)nc(Nc2ccc(Br)cc2)n1`, the figures for the inhibition in assay [1], in assay [2] and in assay [3] were 0.34%, 0.99% and -0.4%, respectively.

Take `CN(C)CCCOc1ccc(-c2nc(-c3ccc4c(c3)CCC4=NO)c(-c3ccncc3)[nH]2)cc1`: the inhibition amounted to 2.55% in assay [1], 2.33% in assay [2] and 1.24% in assay [3].

In the case of `CCc1c(CCNCCc2cccc(CCNCCc3ccc(OC)c(OC)c3CC)c2)ccc(OC)c1OC`, the inhibition in assay [1] is 2.06%; in assay [2], -1.49%; in assay [3], 0.27%.

With `Cc1cccc2nc(-c3ccc(-c4cccc(CN5CCC(CCN6CCCCC6)CC5)c4)s3)[nH]c12`, the inhibition in assay [1] is -0.21%; in assay [2], 0.87%; in assay [3], -3.24%.

With `O=c1cc(NCCCNCc2cccc(C(F)(F)F)c2Cl)[nH]c2ccccc12`, the figures for the inhibition in assay [1], in assay [2] and in assay [3] were 3.39%, 3.63% and 2.75%, respectively.

With `COc1ccccc1C1CC(c2ccccc2)=NN1C(=O)c1ccco1` (stereo not drawn), the inhibition is -0.28% in assay [1], -0.6% in assay [2] and -4.34% in assay [3].

As for `Cc1nnsc1C(=O)Nc1cccc(-c2cccc(-c3nc4cc(F)ccc4[nH]3)c2)c1`, the inhibition was 0.66% in assay [1], 0.05% in assay [2] and -2.12% in assay [3].

With `Cc1cnc(CN(Cc2ccc(-c3ccc(CNCCc4ccc(S(C)(=O)=O)cc4)cn3)cc2)C(=O)c2nn(-c3ccccc3)nc2C)cn1`, the inhibition is 5.03% in assay [1], 3.95% in assay [2] and 4.81% in assay [3].

With `CCCO[C@H](C(=O)OC)[C@@H](CC1Cc2ccccc2C1)C(=O)NCCC1=CCCCC1`, the values for the inhibition in assay [1], in assay [2] and in assay [3] were 1.54%, 1.34% and 2.2%, respectively.

Take `CS(=O)(=O)c1cccc(-c2cnc(N)c3cc(-c4ccc(F)cc4)ccc23)c1`: the inhibition in assay [1] came out at 2.85%; in assay [2], 1.64%; in assay [3], 1.35%.

As for `O=C(NC1CCN(CCC(NC(=O)c2ccccc2)c2ccc(Cl)c(Cl)c2)CC1)c1ccc(Cl)cc1` (stereo not drawn), the inhibition in assay [1] amounted to 3.39%; in assay [2], 2.33%; in assay [3], 1.88%.

On to `COc1cc2nc(N3CCC(C(N)=O)CC3)nc(NCc3ccccc3)c2cc1OC`, for which the inhibition in assay [1] was found to be 3.29%; in assay [2] it was 1.29%; in assay [3], 0.48%.

In the case of `Cc1ccc2c(O)c([N+](=O)[O-])c(O)nc2c1`, the inhibition in assay [1] was -1.72%; in assay [2] it was 1.03%; in assay [3], 1.6%.

As to `Clc1cnc2ccc3c(c2c1CCN1CCC(NCc2cc4c(cn2)OCCO4)CC1)OCCO3`, the inhibition came to 27.3% in assay [1], 42.2% in assay [2] and 14.9% in assay [3].

In the case of `CCC[C@@H]([C@@H](CC(C)C)C(=O)N[C@@H](CCCCNC(=O)c1ccccn1)C(=O)Nc1nccs1)N(O)C=O`, the inhibition in assay [1] turned out to be 4.93%; in assay [2] it was 6.98%; in assay [3], 1.73%.

`COc1cc(OC)cc(-c2nn(-c3ccc([N+](=O)[O-])cc3Cl)c(=S)n2Cc2ccco2)c1`: the inhibition in assay [1] is -1.56%; in assay [2] it was -0.65%; in assay [3], 2.4%.

As to `CCOc1ccc(CCCON2C(=N)N=C(N)NC2(C)C)cc1`, the inhibition in assay [1] was found to be 9.39%; in assay [2], 10.4%; in assay [3] it was 9.73%.

With `Cc1cccc2nc(-c3ccc(-c4cccc(CNCc5ccc(S(C)(=O)=O)cc5)c4)s3)[nH]c12`, the inhibition in assay [1] was 12.5%; in assay [2] it was 9.13%; in assay [3], 9.52%.
